Assay outcomes (PubChem)
A selection: hits, their analogues and other compounds. The true share with any hit is near 1.3%.
Gli-Sufu antag = Gli-Sufu pathway antagonists, primary screen, luciferase luminescence, Sufu-KO-LIGHT cells, uHTS; Sufu-KO-LIGHT fibroblasts, Gli luciferase reporter luminescence; inhibition, % at 5 µM; 340,000 compounds, 0.74% hits;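 active = inhibition above about 55%, limit read from the data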;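 also: 0% = DMSO-treated cells and 100% = wells with medium but no cells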
NR2F2 inh = NR2F2 transcriptional activity inhibitors, primary screen, cell-based, luciferase reporter, HEK293T, luminescence; inhibition, % at 8.6 µM; HEK293T NGFI-A luciferase reporter; 370,000 compounds, 0.7% hits; COUP transcription factor 2 (Homo sapiens), P24468;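 active = inhibition above a per-plate cutoff, mean inhibition of test wells between control levels plus 3 SD, cut at about 38% in these data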;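 also: cells cotransfected with COUP-TFII expression vector driving the NGFI-A reporter; 0% = median of COUP-TF2 test wells and 100% = reporter-only cells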
NR5A2 inv ag = LRH-1 (NR5A2) inverse agonists, primary screen, cell-based, luminescence, HEK293T, StAR-luciferase reporter. Nuclear receptor subfamily 5 group A member 2 (Homo sapiens), O00482. LRH-1 transfected, 24 h. inhibition, % at 3.6 µM. 360,000 compounds, 0.13% hits. AID 602396, 2012;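 active = inhibition above the mean inhibition of all tested compounds plus 3 SD, cut at about 73% in these data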;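 also: 0% = DMSO wells and 100% = reporter-only cells lacking LRH-1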
SRC1 inh = SRC1 coactivator transcriptional activity inhibitors, primary screen, cell-based, luminescence. AID 588354, 2011. 360,000 compounds, 0.12% hits. inhibition, % at 3.6 µM. Nuclear receptor coactivator 1 (Homo sapiens), Q15788. HEK293 GAL4-SRC1 luciferase reporter;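 active = inhibition above the campaign mean plus 3 SD, with each screening campaign given its own cutoff, cut at about 60% in these data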;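 also: 0% = DMSO treated cells and 100% = gossypol at 36 µM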
NCOA3 inh = SRC3 coactivator transcriptional activity inhibitors, primary screen, cell-based, luminescence; 360,000 compounds, 0.17% hits; HEK293 GAL4-SRC3 luciferase reporter; Nuclear receptor coactivator 3 (Homo sapiens), Q9Y6Q9; inhibition, % at 3.6 µM;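 active = inhibition above a per-campaign cutoff, the mean of all compounds plus 3 SD, cut at about 60% in these data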;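 also: 0% = DMSO-treated cells and 100% = gossypol-treated cells at 36 µM; higher means less SRC3-driven luciferase light from the GAL4 reporter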
SRC2 inh = inhibition of GAL4-SRC2 driven luciferase reporter, primary screen, SRC2 inhibitor project, cell-based, luminescence; HEK293 GAL4-SRC2 luciferase reporter; inhibition, % at 9 µM; 370,000 compounds, 0.17% hits;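 active = inhibition above the mean inhibition of all tested compounds plus 3 SD, set per campaign, cut at about 52% in these data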;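 also: 0% = DMSO treated cells and 100% = cells given Gossypol at 36 µM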
Gli antag conf = Gli-SUFU pathway antagonists, confirmation, single concentration, luciferase luminescence, Sufu-KO-LIGHT cells; shares compounds with Gli-Sufu antag; Gli luciferase reporter; inhibition, % at 5 µM; 2,500 compounds, 40% hits;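 active = mean inhibition at 5 µM reaching about 45%, limit read from the data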;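 also: plate controls were DMSO-treated cells for no effect and wells lacking cells for full effect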
Gli cytotox = cytotoxicity in Sufu-KO-LIGHT cells, confirmation, cytotoxicity control for Gli-SUFU antagonist project, cell-based, ATP luminescence, single concentration | cytotoxicity, % at 5 µM | shares compounds with Gli-Sufu antag | 2,500 compounds, 32% hits | AID 651994, 2013;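 active = mean cytotoxicity at 5 µM above about 25%, limit read from the data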;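 also: cells exposed to compound overnight for roughly 16 to 18 hours; plate controls were DMSO wells with cells for no effect and medium without cells for full effect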
Wnt3a counter = Wnt3a reporter signal inhibition, confirmation, counter-screen for Gli-SUFU antagonist project, Wnt-LIGHT cells, luminescence, single concentration; inhibition, % at 6.25 µM; shares compounds with Gli-Sufu antag; 2,500 compounds, 20% hits; Wnt3a-driven luciferase reporter;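 active = mean inhibition above about 25%, limit read from the data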
Numbers without * were called inactive; nt = no result shown.

SMILES | Gli-Sufu antag | NR2F2 inh | NR5A2 inv ag | SRC1 inh | NCOA3 inh | SRC2 inh | Gli antag conf | Gli cytotox | Wnt3a counter
CCCC[C@@H]1C(=O)N2N=Cc3ccccc3[C@H]2N2N=Cc3ccccc3[C@@H]12 | nt | 8.5 | nt | nt | nt | 16.6 | nt | nt | nt
CCN(CC)CCCNC(=O)CC1Oc2ccccc2NC1=O (stereo unspecified) | nt | 20.1 | nt | nt | nt | -14.8 | nt | nt | nt
O=C(Nc1ccc(Br)c(C(F)(F)F)c1)[C@@H]1CC=C[C@@H]2CCN(CC3CC3)C(=O)[C@@H]21 | nt | 0.9 | nt | nt | nt | nt | nt | nt | nt
Cc1ccc(Nc2cc(C)nc(NCc3ccccc3)n2)cc1 | 51.7 | 29.0 | 17.9 | 20.3 | 14.3 | 7.7 | 28.8 | 22.6 | -19.1
CC(=O)CC[C@@H]1CC[C@]2(CCCN(C(=O)c3ccno3)C2)O1 | nt | 9.4 | nt | nt | nt | -22.3 | nt | nt | nt
CC(C)(C)C(=O)Nc1ccc(N2CCN(c3ccc(C(F)(F)F)cn3)CC2)nc1 | 29.1 | -0.3 | -8.6 | 1.5 | 6.5 | 11.4 | nt | nt | nt
CN(C)CCN1C(=O)c2oc3ccccc3c(=O)c2C1c1ccc(F)cc1 (stereo unspecified) | 1.2 | 6.6 | -19.8 | -11.9 | 3.4 | -10.6 | nt | nt | nt
COc1ccc(OC)c(CC(=O)Nc2cc(S(=O)(=O)N3CCCCC3)ccc2C)c1 | 5.4 | 6.2 | 17.1 | -1.6 | 23.0 | 11.0 | nt | nt | nt
Cc1cnccc1CN(C)Cc1nc(Cc2ccccc2Cl)no1 | 55.2* | 32.7 | 20.2 | 0.3 | 15.5 | 14.1 | 31.0 | 9.6 | -2.1
CCCCOc1ccc(C(=O)NCCCC(=O)N2CCCCC2)cc1 | 68.0* | 10.3 | -11.1 | 2.5 | 11.4 | 2.4 | 30.1 | 12.4 | -12.9
O=C(c1cc2n(n1)C(C(F)(F)F)CC(c1ccc(Cl)cc1)N2)N1CCCC1 (stereo unspecified) | 57.1* | -3.4 | -9.0 | 3.1 | 7.4 | -12.7 | 17.9 | 3.5 | -9.4
O=C(CSc1nnc(-c2cccs2)n1Cc1ccco1)Nc1ccc(Oc2ccccc2)cc1 | nt | -0.4 | nt | nt | nt | 0.9 | nt | nt | nt
C/C(=N\Nc1ccc2nncn2n1)c1ccc(Br)s1 | 61.7* | -6.4 | 8.5 | 13.3 | 18.2 | 32.1 | 29.1 | 25.0 | -3.5
Nc1c(C(=O)N2CCN(c3ccccc3)CC2)nnn1Cc1ccc(Cl)cc1 | nt | -4.5 | nt | nt | nt | 21.8 | nt | nt | nt
CCOC(=O)C1=CN(Cc2ccco2)S(=O)(=O)N(CC)C1c1cccc(OC)c1 (stereo unspecified) | 51.7 | 8.8 | -34.2 | -0.2 | -4.3 | 0.7 | 10.3 | 22.0 | -16.4
CNc1ccccc1C(C)(C)c1cc(-c2cccc(OC)c2)no1 | 70.9* | 32.3 | 24.8 | 4.4 | 13.4 | 3.8 | 76.0* | 42.3* | 21.6
COc1cc2ccccc2cc1C(=O)O | -2.9 | 1.1 | -4.7 | 1.3 | 8.6 | -38.2 | nt | nt | nt
CCOc1ccc(-n2c(SCC(=O)Nc3cccc4ccccc34)nnc2-c2ccco2)cc1 | nt | 13.2 | nt | nt | nt | -30.3 | nt | nt | nt
O=C(CSc1nnc(-c2ccccc2)n1-c1ccccc1)Nc1ccccc1-c1ccccc1 | nt | 22.3 | nt | nt | nt | 1.9 | nt | nt | nt
Cc1ccc(S(=O)(=O)N2C(N)=C(C(=O)NCc3ccc(Br)cc3)C(c3ccc(Cl)cc3)C2C(=O)c2ccccc2)cc1 (stereo unspecified) | nt | 3.3 | nt | nt | nt | nt | nt | nt | nt
CN1C(=O)c2cc(NS(C)(=O)=O)ccc2OC[C@H]2O[C@@H](CC(=O)NCc3ccc(-c4ccccc4)cc3)CC[C@@H]21 | nt | -1.4 | nt | nt | nt | -2.8 | nt | nt | nt
COc1ccc(N(CC(=O)Nc2nccs2)S(=O)(=O)c2c(C)nn(C)c2C)cc1 | 57.6* | 3.6 | 19.6 | 8.2 | 8.6 | 2.4 | 32.2 | 3.6 | 3.2
O=C(COC(=O)c1cnc(Cl)c(Cl)c1)NCCC1=CCCCC1 | 50.9 | 11.2 | -7.5 | -25.2 | -3.2 | -5.0 | 9.4 | 17.1 | 0.0
O=C(O)CSCCn1cccn1 | 2.0 | 4.6 | 5.4 | 7.4 | -4.0 | 8.6 | nt | nt | nt
O=C1C[C@@H](c2ccccc2)N=C2N(Cc3ccc4c(c3)OCO4)C/C(=C/c3ccccc3)N12 | nt | 14.1 | nt | nt | nt | 1.1 | nt | nt | nt
SMILES | Gli-Sufu antag | NR2F2 inh | NR5A2 inv ag | SRC1 inh | NCOA3 inh | SRC2 inh | Gli antag conf | Gli cytotox | Wnt3a counter
O=C(N[C@H](C(=O)N1CCC[C@H]1C(=O)NCCc1ccccc1Cl)C1CCCCC1)c1cccs1 | nt | -2.3 | nt | nt | nt | -17.8 | nt | nt | nt
CS(=O)(=O)c1nc(S(=O)(=O)c2ccc(Cl)cc2)c(NCCCn2ccnc2)s1 | 57.0* | -17.9 | 14.2 | -39.3 | 16.4 | -10.1 | 11.1 | 5.6 | 2.6
COCCOc1nc2c(c(=O)n(C)c(=O)n2C)n1Cc1cccc(OC)c1 | 51.8 | 18.3 | 11.5 | 9.0 | 28.5 | 18.6 | 44.3 | 20.6 | 22.8
Cc1nnc(C)n1/N=C/c1c(O)ccc2ccccc12 | 3.3 | -7.1 | 10.8 | 11.0 | 14.1 | 16.1 | nt | nt | nt
CCOc1ccccc1NC(=O)CCn1ccnc1 | 57.8* | 8.0 | -9.6 | -3.5 | -18.6 | -36.0 | 14.8 | 19.2 | -6.1
O=c1nc(N/N=C/c2ccccn2)cn[nH]1 | 67.3* | -61.4 | -48.3 | 0.6 | 0.9 | -6.8 | 70.7* | 32.6* | 77.7*
COC(=O)[C@]12C[C@H](CC(=O)N3CCCC3)C(=O)N(Cc3ccco3)C1=C[C@H](C(C)C)O[C@@H]2C1CC1 | nt | 3.7 | nt | nt | nt | 12.6 | nt | nt | nt
Cc1cccnc1NC(=O)c1ccc(Cl)c(S(=O)(=O)N2CCCCCC2)c1 | 83.8* | 29.0 | -8.6 | -23.3 | 9.2 | 14.0 | 5.2 | 7.8 | -13.4
c1ccc(SCCCCN2CCOCC2)cc1 | 50.2 | -38.7 | 7.0 | -28.1 | -14.1 | -39.8 | 16.5 | 27.1* | -13.6
Fc1ccccc1-c1n[nH]c(=S)n1N=Cc1ccc(-c2ccccc2)cc1 | nt | -17.2 | nt | nt | nt | -0.2 | nt | nt | nt
O=C(NCc1ccc(C(=O)N2CCOCC2)cc1)c1cccc(Br)c1 | nt | -0.8 | nt | nt | nt | 4.7 | nt | nt | nt
COc1cccc(/C=N/Nc2ncnc3c2ncn3Cc2ccccc2)c1O | 51.1 | -12.4 | 91.5* | 53.3 | 66.9* | 21.9 | 78.3* | 31.7* | 68.9*
